Reference: PubChem BioAssay (Tox21)
Results filed as inconclusive are left out. Values without a mark were called inactive. Calls of active or inactive are those of the source. Calls follow the shape of the dose curve; as a rule, active = well fitted curve in the direction sought with a large enough effect in the repeat runs; inconclusive = weak or mixed curves; inactive = no such curve, though single readings can be large; an effect the other way counts as inactive or inconclusive.

test: qHTS RealTime-Glo MT Cell Viability Assay in HepG2 cells - 0 hour (AID 1224889); conditions: RealTime-Glo luminescence; series mostly up to 76.8 µM; activity change, negative = cytotoxicity: at the top concentration; also: nearly all actives have a fitted effect of over 50% in size
Method in brief: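 Real-time, nonlytic viability: 600 HepG2 cells/well mixed with NanoLuc enzyme plus prosubstrate; 5 h settle, compound (DMSO) added by pintool; luminescence monitored over 40 h at 37 C.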
% is scaled to controls: 0 for no effect and ±100 for the full control effect.

Point of comparison: `CCCCCC(C)OC(=O)COc1ccc(Cl)c2cccnc12` (stereo unspecified), “activity change, negative = cytotoxicity” value -10.7%. Against it:
- Cc1cc(=O)oc2cc(O)cc(O)c12 — higher, -1.43%

Point of comparison: `COC(=O)C1=C(C)NC(C)=C(C(=O)OCCN2CCN(C(c3ccccc3)c3ccccc3)CC2)C1c1cccc([N+](=O)[O-])c1` (stereo unspecified), “activity change, negative = cytotoxicity” value -10.3% [at 35.3 µM]. Against it:
- CCCc1ccc(OCC(=O)N2CCN(C(=O)COc3ccc(CCC)cc3OC)CC2)c(OC)c1 — lower, -21.5% [at 35.3 µM]
- O=c1[nH]c(=O)n([C@H]2C[C@H](O)[C@@H](CO)O2)cc1F — higher, -0.214% [at 35.3 µM]

test: A CellTox Green Cytotoxicity Assay to monitor cytotoxicity in HepG2 cells - 8 hour (AID 1224890); conditions: CellTox Green fluorescence; series mostly up to 76.8 µM; cytotoxicity increase: at the top concentration; also: nearly all actives have a fitted effect of over 45% in size; also: potency is read from the fitted curve at half-maximal effect
Method in brief: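 Continuous culture of HepG2 cells with a membrane-impermeant DNA dye; rising fluorescence marks dead cells. Compound exposure lasted up to 40 h at 37 C, with reads every 8 h from 0 h.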

Point of comparison: `C=CC(=O)OCCOC(=O)C=C`, “cytotoxicity increase” value 3.06%. Against it:
- O=C(O)CCN(C1(C(=O)NO)CCCC1)S(=O)(=O)c1ccc(Oc2ccc(F)cc2)cc1 — lower, -4.87%
- COc1cc(/C=C/c2ccccc2)oc(=O)c1 — lower, -3.13%
- CC/C=C\CCCCCO — higher, 20.5%
- OC12N=C(c3ccccc3)SC1Cc1cc(Cl)ccc12 (stereo unspecified) — higher, 12.7%
- C/C=C/C=C/COC(=O)C(C)C — higher, 13%
- CCOC(=O)c1ccc(C2CCC(NC[C@H](O)COc3ccc(O)c(NS(C)(=O)=O)c3)CC2)cc1 (stereo partly specified) — lower, 1.84%
- Cc1cc(-c2ccc(N=Nc3cc(S(=O)(=O)O)c4ccccc4c3N)c(C)c2)ccc1N=Nc1cc(S(=O)(=O)O)c2ccccc2c1N — lower, 2.52%
- Cc1ccc(O)c(O)c1 — higher, 10.9%
- [Cl][Pt-2]([Cl])([Cl])[Cl] — lower, -4.16%
- COc1cccc(OC)c1C(=O)O — lower, -6.83%
- C=C(C)C(=O)OCCCCCCCCCC — lower, -5.91%
- CCCCC(CC)COC(=O)CCCCC(=O)OCc1ccccc1 (stereo unspecified) — lower, 1.85%
- C[Si](Cl)(c1ccccc1)c1ccccc1 — lower, 1.37%
- Cl[Si](Cl)(c1ccccc1)c1ccccc1 — higher, 6.35%
- CC1(C)CCC[C@]2(C)[C@H]3CCO[C@]3(C)CC[C@@H]12 — lower, -0.0369%
- COc1ccc(NC(=O)CC(C)=O)cc1 — higher, 3.37%
- O=C(c1ccc(O)c(O)c1)c1ccc(O)cc1O — higher, 14.2%
- O=C(/C=C/c1ccccc1)OC/C=C/c1ccccc1 — lower, -4.8%
- CC[C@H](C)COC(=O)/C=C/c1ccc(N=Cc2ccc(OC)cc2)cc1 — higher, 18.4%
- Sc1nc2ccccc2s1 — higher, 8.2%
- CCCCCC(C)OC(=O)COc1ccc(Cl)c2cccnc12 (stereo unspecified) — higher, 9.88%
- Cc1cc(=O)oc2cc(O)cc(O)c12 — lower, 1.43%

With `CCCCN(CCCC)CC(O)c1cc(Cl)cc2c1-c1ccc(Cl)cc1/C2=C/c1ccc(Cl)cc1` (stereo unspecified) the Potency was 13.4 µM (active).
With `O=C(O)CN(CCN(CC(=O)O)CC(=O)O)CC(=O)O` the Potency was 1.74 µM (active).
In the case of `O=c1[nH]c(=O)n([C@H]2C[C@H](O)[C@@H](CO)O2)cc1F`, the Potency is reported as 6.01 µM (active).

Point of comparison: `O=C1CCc2ccc(OCCCCN3CCN(c4cccc(Cl)c4Cl)CC3)cc2N1`, “cytotoxicity increase” value 6.95% [at 35.3 µM]. Against it:
- C#C[C@]1(OC(C)=O)CC[C@H]2[C@@H]3CCC4=C[C@@H](OC(C)=O)CC[C@@H]4[C@H]3CC[C@@]21C — lower, 0.408% [at 35.3 µM]
- C#C[C@]1(OC(C)=O)CC[C@H]2[C@@H]3CCC4=C/C(=N/O)CC[C@@H]4[C@H]3CC[C@@]21CC — lower, -3.6% [at 35.3 µM]
- COc1ccc2c(c1)c(CC(=O)OC/C=C(\C)CC/C=C(\C)CCC=C(C)C)c(C)n2C(=O)c1ccc(Cl)cc1 — lower, 3.26% [at 35.3 µM]
- CCc1oc2ccccc2c1C(=O)c1cc(I)c(O)c(I)c1 — lower, -15% [at 35.3 µM]
- CCCCCCCCCCC[C@@H](C[C@@H]1OC(=O)[C@H]1CCCCCC)OC(=O)[C@H](CC(C)C)NC=O — lower, -8.68% [at 35.3 µM]
- COc1ccc2cc1Oc1ccc(cc1)C[C@H]1c3c(cc4c(c3Oc3cc5c(cc3OC)CCN(C)[C@@H]5C2)OCO4)CCN1C — higher, 22.4% [at 35.3 µM]
- CC(N=C(NC#N)Nc1ccncc1)C(C)(C)C (stereo unspecified) — lower, -13.4% [at 35.3 µM]
- CCCc1ccc(OCC(=O)N2CCN(C(=O)COc3ccc(CCC)cc3OC)CC2)c(OC)c1 — higher, 22.7% [at 35.3 µM]
- COC(=O)C1=C(C)NC(C)=C(C(=O)OCCN2CCN(C(c3ccccc3)c3ccccc3)CC2)C1c1cccc([N+](=O)[O-])c1 (stereo unspecified) — lower, -6.8% [at 35.3 µM]
